From PubChem BioAssay AID1460 (National Center for Advancing Translational Sciences (NCATS), 2008) come the findings set out here.

Out of some 270,000 compounds screened, about 5,800 (2.1%) were called active. About 16% were inconclusive and are not listed. The sample holds actives, similar compounds and a random draw of the others, so the mix is not that of the screen. Unmarked numbers belong to inactive results. The call rests on the fitted dose curve; in most records, active means well fitted inhibition curve with a large enough effect; inconclusive means small, poorly fitted or top-dose-only effect; inactive means flat fitted curve, though single readings scatter.
On the % scale 0 is the no-effect control and ±100 the full control effect; potency means the concentration at half of the fitted maximal effect.

Microtubule-associated protein tau (Homo sapiens), sequence (P10636 561-689 P618L limits assumed): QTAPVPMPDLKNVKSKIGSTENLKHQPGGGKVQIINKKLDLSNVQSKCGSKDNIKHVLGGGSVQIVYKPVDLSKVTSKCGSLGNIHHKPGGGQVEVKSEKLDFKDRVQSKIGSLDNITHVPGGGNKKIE

The assay has as its target Microtubule-associated protein tau (Homo sapiens) (UniProt P10636). The assay can be described thus: qHTS for Inhibitors of Tau Fibril Formation, Thioflavin T Binding. Further: nearly all actives have a fitted effect of over 55% in size. To be noted: recombinant tau K18 P301L (four-repeat tau fragment), heparin-induced fibrillization, ThT fluorescence; series mostly up to 57.4 µM; activity, negative = inhibition: at the top concentration. The source says: NIH Molecular Libraries Probe Production Network [MLPCN]
NIH Chemical Genomics Center [NCGC]
Assay Provider: Carlo Ballatore, University of Pennsylvania
The microtubule-associated protein tau is an abundant protein in the axons of neurons that stabilizes microtubules. With its ability to modulate microtubule dynamics, tau contributes directly or indirectly, to key structural and regulatory cellular functions. Particularly important is the influence tau exerts on axonal transport, which allows signaling molecules, trophic factors and other essential cellular constituents to travel along the axons. Under pathological conditions, tau becomes sequestered into insoluble aggregates called neurofibrillary tangles. This phenomenon is believed to have pathological consequences by promoting axonal transport deficits that ultimately lead to synaptic dysfunction and neuronal loss. To identify inhibitors of tau aggregation, a heparin-induced tau fibril formation assay was used that employed a recombinantly expressed fragment of tau, K18 (Q242-E372), bearing a P301L mutation (Gustke et al. 1994; Hong et al. 1998). This assay monitors tau fibrillization by Thioflavin T (ThT) fluorescence.
Gustke, N., B. Trinczek, et al. (1994). "Domains of tau protein and interactions with microtubules." Biochemistry 33(32): 9511-22.
Hong, M., V. Zhukareva, et al. (1998).
Li, W. and V. M. Lee (2006).
von Bergen, M., S. Barghorn, et al. (2001). "Mutations of tau protein in frontotemporal dementia promote aggregation of paired helical filaments by enhancing local beta-structure." J Biol Chem 276(51): 48165-74.
NCGC Assay Protocol Summary:
For screening, 2 uL/well human K18 P301L (15 uM unlabeled and 0.24 uM Alexa 594-labeled tau, final concentrations) in reagent buffer (100 mM sodium acetate pH 7) was dispensed into black solid 1536-well plates (Grenier) using a solenoid-based dispenser. Following transfer of 23 nL compound or DMSO vehicle by a pin tool, 2 uL/well heparin (20 uM final concentration) in reagent buffer was added and the plate centrifuged 15 s at 1000 RPM. Plates were incubated 6 hr at 37 C and then 1 uL/well ThT (30 uM final concentration) was added. After a 1 hr ambient incubation, the plates were read by an Envision (Perkin Elmer) to monitor ThT fluorescence (450/8 nm excitation and 510/23 nm emission).
Keywords: NIH Roadmap, MLPCN, MLI, MLSMR, NCGC, qHTS, tau, tauopathies, Alzheimer's disease, fibril, neurodegeneration, aggregation
For `Cc1ccc(N=Nc2c(C)[nH]n(-c3ccccc3)c2=O)cc1`, the “activity, negative = inhibition” value was 0.0892%.
Same read-out and setting: then `O=C(CCC(=O)c1cccs1)NCc1ccccc1`, with 0.274%; and `N#Cc1c2c(c(-c3ccccc3)[nH]c1=O)CCCC2`, with -3.54%; and `O=C(NCC(c1ccc(Cl)cc1)N1CCOCC1)c1ccccc1F` (stereo not given), with -2.31%.
Take `CCOc1ccc(CNC(=O)c2cc(-c3ccc(Cl)s3)nc3ccccc23)cc1`: the “activity, negative = inhibition” value was 4.88%.
Same read-out and setting: the same measure for `CCOc1ccccc1NC(=O)Cn1c(=O)n(Cc2ccccc2)c(=O)c2c(C)c(C(=O)N(C)C)sc21`: -3.85%; for `COC(=O)c1ccc(C(=O)OC)c(NC(=S)N2CCCCC2)c1`: -4.54%.
For `CC(C)Oc1ccc(NC(=O)c2cc3ccccc3o2)cc1`, the “activity, negative = inhibition” value was -14.6%.
Take `COc1ccc(Cc2nc3ccc(C(=O)NCc4ccc(OC)cc4OC)cc3o2)cc1`: the “activity, negative = inhibition” value is -16.5%.
The same measure, in the same setting: the same measure for `CC(C)CCN(C(=O)Nc1ccc(Cl)c(Cl)c1)C(C)c1cccs1` (stereo not given): -0.0803%.
On the same count and under the same terms, then `O=[N+]([O-])c1cccc(-c2nnc3c4ccccc4c4ccccc4n23)c1`, with -15.2%.
On the same count and under the same terms, then `CCOC(=O)c1c(S(=O)(=O)N2CCC(C(=O)NCc3ccccc3OC)CC2)c(C)n(C)c1C`, with 7.16%.
As for `COc1ccc(Cl)cc1S(=O)(=O)N1CCC(c2ccncc2)CC1`, the “activity, negative = inhibition” value was -4.64%.
For the compound `Cc1ccccc1C(=O)Nc1cc(C)c(O)c(-c2nc3ccccc3o2)c1`, the “activity, negative = inhibition” value is -2.98%.
Still for that read-out and setting: then `Cc1ccnc(Nc2nc3ccccc3s2)n1`, with -16%; and `O=C(c1ccccc1)c1ccc(OCC(O)CN2CCCC2)cc1` (stereo not given), with -0.223%.
For the compound `Cc1ccc(-c2nc3cccc(C)n3c2Nc2ccc3c(c2)OCCO3)cc1`, the “activity, negative = inhibition” value was -16.2%.
Take `O=C(NCc1ccccc1Cl)C1CCN(c2ncnc3c2nc2n3CCCCC2)CC1`: the “activity, negative = inhibition” value is -13.8%.
Same read-out and setting: then `O=C(N/N=C\c1ccc(Br)cc1)c1ccc(Cn2cccn2)o1`, with 4.04%; and `CCOC(=O)c1ccc(N2C(=O)c3n[nH]c(-c4ccco4)c3C2c2ccc(O)cc2)cc1` (stereo not given), with -15.9%.
In the case of `CCOC(=O)c1c(NC(=O)COc2cc(C)ccc2C(C)C)sc(C)c1C`, the Potency is 25.1 µM (active).
For the compound `CCc1nnc(SCC(=O)Nc2cc(OC)ccc2OC)nc1CC`, the “activity, negative = inhibition” value is -13.1%.
Turning to `Cc1c(-c2cccc(NC(=O)C(C)(C)C)c2)nc2ncccn12`, the “activity, negative = inhibition” value was -2.03%.
Regarding `COc1cc(SC#N)ccc1N=Cc1c(C)[nH]n(-c2ccc(C)cc2)c1=O`, the Potency is 14.1 µM (active).
`CC(C)OC(=O)c1c(NC(=O)c2ccco2)sc2c1CCCC2`: the “activity, negative = inhibition” value was -13%.
On the same count and under the same terms, the same measure for `O=C(Cc1ccccc1)Nc1sc2c(c1C(=O)Nc1ccc(Br)cc1)CCC2`: -1.03%; for `Cc1ccc(N(CC(=O)NCc2ccc(Cl)cc2)S(=O)(=O)N(C)C)cc1`: 2.93%.
Same read-out and setting: the same measure for `O=C(Cc1ccc(F)cc1)N/N=C/c1ccc2c(c1)OCO2`: 6.78%.
`CCOC(=O)C1=C(c2ccc(OC)cc2)C(=O)c2ccccc2C1=O`: the Potency is 14.1 µM (active).
With `Cc1cc(-c2n[nH]c(=S)n2/N=C/C(Br)=C/c2ccccc2)n[nH]1`, the Potency is 12.6 µM (active).
With `CCc1ccc2ncc3c(-c4ccc(C)cc4)nn(CC(=O)NCc4ccccc4)c3c2c1`, the “activity, negative = inhibition” value was -6.61%.
Take `Cn1c(=O)c2c(n3c4ccccc4nc13)NC(=O)CC2c1cccc(Cl)c1` (stereo not given): the “activity, negative = inhibition” value is -2.25%.
As for `Cc1ccc(C(=O)COC(=O)CCCC(=O)NC2CCCCC2)cc1[N+](=O)[O-]`, the “activity, negative = inhibition” value is -0.262%.
Same read-out and setting: the same measure for `Cc1c(Cl)cccc1NC(=O)C(=O)NCCc1csc2nc(-c3ccccc3F)nn12`: 1.36%.
Same read-out and setting: then `NS(=O)(=O)c1ccc(NC(=O)COC(=O)c2c3c(nc4ccccc24)/C(=C\c2ccc4c(c2)OCO4)CCC3)cc1`, with -5.39%; and `COc1cccc(CC(=O)Nc2ccc(-c3csc(C)n3)cc2)c1`, with -4.12%.
`CCc1cccc(CC)c1NC(=O)Cn1c(=O)c(-c2cc(C)ccc2NC(C)=O)nc2ccccc21`: the “activity, negative = inhibition” value was 0.406%.
Consider `O=C(Nc1cccc(Cl)c1)c1csnn1`, for which the “activity, negative = inhibition” value was -9.63%.
On the same count and under the same terms, the same measure for `COc1ccc(S(=O)(=O)NCc2cccn2Cc2cccc(C)c2)cc1`: 10.6%; for `Cc1ccccc1OCCOc1ccc([N+](=O)[O-])cc1/C=N/n1cnnc1`: -19.7%.
On to `O=[N+]([O-])c1cc(Br)c(O)c(/C=N/Nc2nc3ccccc3s2)c1`, for which the Potency was 4.47 µM (active).
Take `CCOc1ccc(NCCC(=O)c2ccc3c(c2)OCO3)cc1`: the Potency is 15.8 µM (active).
In the case of `COc1ccccc1OCCNc1cc(N2CCOCC2)ccc1[N+](=O)[O-]`, the Potency was 14.1 µM (active).
With `Cc1ccc(S(=O)(=O)n2nc(C)c(S(=O)(=O)N3CCCCCC3)c2C)cc1`, the “activity, negative = inhibition” value is 5.02%.
Same read-out and setting: then `CCc1ccccc1NC(=O)Cn1c(=O)n(-c2cccc(C)c2)c(=O)c2c1c1cc(OC)ccc1n2C`, with 9.95%.
Regarding `COc1ccc(S(=O)(=O)N2CCOCC2)cc1C(=O)Nc1nc2ccccc2s1`, the “activity, negative = inhibition” value is -1.15%.
Still for that read-out and setting: then `Cc1ccccc1CN1CCC(CNC(=O)c2cc3ccc4cccnc4c3[nH]2)CC1`, with 3.15%.
On the same count and under the same terms, then `COc1ccc(CNC(=O)C2=Cc3cccc(OC)c3OC2)cc1OC`, with -1.13%; and `CCS(=O)(=O)N1CCc2cc(C(=O)NCc3ccc(C)cc3)ccc21`, with 6.94%.
On the same count and under the same terms, then `CCc1ccc(CNC(=O)c2ccc(CS(=O)c3ccc(Br)cc3)o2)cc1` (stereo not given), with -5.94%.
